Over roughly 33,000 sequences, “E-score (-0.5 to 0.5)” has its median near -0.054; the highest 2% begin near 0.35. Only a selection was taken, and the highest values are over-represented in it overall.
Molecular target: T1, Stb5 (UniProt P38699)
T1 sequence: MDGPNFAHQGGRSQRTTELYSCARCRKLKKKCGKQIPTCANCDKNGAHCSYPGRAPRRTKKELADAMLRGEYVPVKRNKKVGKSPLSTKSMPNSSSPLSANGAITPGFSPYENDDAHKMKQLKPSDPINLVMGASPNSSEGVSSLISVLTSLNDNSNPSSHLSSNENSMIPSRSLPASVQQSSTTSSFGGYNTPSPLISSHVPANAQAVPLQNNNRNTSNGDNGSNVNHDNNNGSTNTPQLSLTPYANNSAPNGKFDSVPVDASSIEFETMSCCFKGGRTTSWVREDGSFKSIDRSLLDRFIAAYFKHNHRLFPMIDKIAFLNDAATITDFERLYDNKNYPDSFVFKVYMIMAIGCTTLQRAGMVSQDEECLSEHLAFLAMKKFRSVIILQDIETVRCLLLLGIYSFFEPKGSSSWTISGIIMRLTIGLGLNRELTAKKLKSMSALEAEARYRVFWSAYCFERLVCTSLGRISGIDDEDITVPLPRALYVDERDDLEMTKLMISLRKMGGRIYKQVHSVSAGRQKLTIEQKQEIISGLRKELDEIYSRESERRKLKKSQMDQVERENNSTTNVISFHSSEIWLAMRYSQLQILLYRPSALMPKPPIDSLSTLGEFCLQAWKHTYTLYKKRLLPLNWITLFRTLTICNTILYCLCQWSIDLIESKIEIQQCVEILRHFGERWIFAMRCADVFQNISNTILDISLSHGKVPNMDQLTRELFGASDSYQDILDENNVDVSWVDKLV
Assay: PBM E-score (8-mer binding enrichment) (E-score (-0.5 to 0.5)); higher = stronger / more preferred TF binding
Details: protein concentration: 200 nM; construct: GST-full length
Outline: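 Universal all-10-mer Agilent arrays, double-stranded by primer extension on fresh or once-stripped slides, were probed with about 100-200 nM GST-tagged yeast transcription factors made by PURExpress. Fluorescent anti-GST detected bound protein, and masliner normalised the scans. E-scores from the Universal PBM Analysis Suite were given to each ungapped eight-base word pooled with its reverse complement.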

In order of rising “PBM E-score” value:
1. CATGTTCA  -0.334
2. CAAGAGGG  -0.306
3. AGGCGATC  -0.302
4. AGGGCGAG  -0.295
5. TGGAGACA  -0.254
6. AGGAGCAC  -0.252
7. TGCCTCCA  -0.237
8. TCGAAACA  -0.233
9. AGTCGTAG  -0.232
10. AGACACCC  -0.231
11. ACTCCCCA  -0.225
12. AAGGCTCT  -0.214
13. ACGAGGCA  -0.206
14. CAACACCC  -0.206
15. AGGGCAGG  -0.205
16. GCACCTCA  -0.199
17. AATTGAAA  -0.198
18. CCATCTAA  -0.192
19. CAGAGTGG  -0.19
20. ATGATGGC  -0.19
21. ATAGACCA  -0.188
22. ACGCCAGC  -0.181
23. CTACATGC  -0.179
24. AAAGTATG  -0.172
25. CCACTAGG  -0.166
26. CACGCCTG  -0.158
27. ATCTTTGA  -0.157
28. ATTTCACA  -0.157
29. ACCTGACA  -0.145
30. AGACACCA  -0.13
31. CTTATCAA  -0.125
32. AGTTTCTG  -0.117
33. GGCTCGAC  -0.113
34. GTCATTGA  -0.109
35. CAACACCA  -0.1
36. AGGGGCGA  -0.0945
37. ACAATGAA  -0.0923
38. CTTCTGTA  -0.09
39. GCCATTAA  -0.0877
40. AAATACTG  -0.0876
41. TGTATTAA  -0.0825
42. TAGTAGGA  -0.0819
43. ATACACCA  -0.0712
44. GCACTGGC  -0.0607
45. GTCTTTTA  -0.0581
46. GCTAAGTA  -0.0566
47. AGGGGCGC  -0.0545
48. AGTACCAG  -0.0537
49. TACAACCA  -0.0508
50. CATCATAG  -0.0501
51. TTCTCCAA  -0.0481
52. AGGCGATA  -0.0449
53. CTTAAACC  -0.0424
54. ACACACCT  -0.0405
55. AGTGGCAA  -0.04
56. AAGGAGGT  -0.0343
57. CACCACAA  -0.0283
58. AAGAGTGC  -0.0116
59. AGTATTAA  -0.0112
60. CGTCATGA  -0.0111
61. AGGCGCGA  -0.00867
62. GAGCCAGC  0.00015
63. ATTCCGTG  0.00715
64. AGAACCAC  0.0238
65. GAGTGGGC  0.0251
66. GGGCGCTA  0.0264
67. AGTACCCG  0.0305
68. AGTATTAC  0.0335
69. ATCTTTTA  0.034
70. AGGCGCCA  0.041
71. CGACACCA  0.0464
72. TACAGATA  0.048
73. TGGCGCCA  0.0517
74. GGCATTCA  0.0519
75. AGGCGCTA  0.0525
76. AGGTGCGC  0.0592
77. ACACACCC  0.0669
78. ACTATCCA  0.0766
79. CTGCTATA  0.0793
80. ATGCGGGC  0.087
81. AGCGGCTG  0.0872
82. AGGCGGAT  0.0922
83. CGACACCC  0.0971
84. CTCCGAGC  0.102
85. GCGACAGC  0.105
86. GGGCGATA  0.11
87. GCGCCAGC  0.112
88. GCAAGCCC  0.117
89. AGGCGGAA  0.131
90. TATGTCCA  0.133
91. ATTCCGTC  0.141
92. CGGACAAC  0.144
93. GTCCGAGA  0.184
94. CTCCGAGA  0.187
95. CGTATTAC  0.188
96. ACGCCCCG  0.188
97. ATCCGCTG  0.189
98. CCTCCGTC  0.195
99. ACTTACCG  0.195
100. GCCCCGAA  0.198
101. ACTCCGAG  0.202
102. CGTACCGA  0.205
103. CGTCCGTC  0.21
104. CCCCCGAA  0.213
105. CAATTATC  0.215
106. AACGGCGC  0.222
107. AACCCGAT  0.222
108. AGGCGGGA  0.234
109. AGGCGGCC  0.235
110. AACAGCGA  0.235
111. ATACCCGG  0.239
112. ACGCGGAC  0.241
113. AAGTGCGC  0.243
114. ATACACCC  0.254
115. GTCCGAAA  0.259
116. CCATCGGG  0.262
117. ATCCGACC  0.262
118. TCCCCGAA  0.266
119. ATCGGCGA  0.272
120. CGGCGCGC  0.275
121. AGGCGGGC  0.275
122. ACGCCCGC  0.28
123. ATCCGACA  0.283
124. AGTCCGTA  0.284
125. CACAGCGG  0.286
126. GGTACCGA  0.286
127. ATCGGCGC  0.291
128. GACCCGAC  0.295
129. CGTACCGC  0.302
130. AGCGGCGA  0.317
131. CGCGGCGC  0.318
132. ACTCCGAA  0.328
133. ACTACCGC  0.329
134. CCGCCCCC  0.335
135. CCGCCCGG  0.344
136. AACCCGAC  0.347
137. CCCCCGAC  0.349
138. ACTCCGTA  0.35
139. ACCCCGAG  0.351
140. ACTCCGTG  0.352
141. AGGCGGAC  0.356
142. AGGCGGAG  0.356
143. CCGCCAGC  0.356
144. AGGGGCGG  0.36
145. CCGCCCGC  0.362
146. AGCGGCGC  0.363
147. ATCGGCGG  0.363
148. AACAGCGG  0.366
149. CTCCGACA  0.366
150. ACTCCGTC  0.367
151. AGTACCGG  0.367
152. ACCCCGAA  0.37
153. GCCCCGAC  0.371
154. CGACACCG  0.371
155. ACACACCG  0.372
156. CGGCGCGA  0.373
157. CTCCGACC  0.375
158. CGGCGCCA  0.377
159. AGGCGGGG  0.38
160. GGTATTAC  0.386
161. AGTCCGTC  0.389
162. AGCGGCGG  0.401
163. ATACACCG  0.402
164. GTCCGACA  0.403
165. GGTATTAA  0.404
166. CAACACCG  0.408
167. CCGCCCCG  0.409
168. ACTCCGAC  0.425
169. AGTACCGC  0.435
170. AGACACCG  0.436
171. AGTACCGA  0.439
172. ACCCCGAT  0.441
173. ACCCCGAC  0.444
174. CGGCGCTA  0.447
175. CGGCGATA  0.463
